# aSyn rescue: rescues yeast growth from alpha-synuclein toxicity; Yeast expressing alpha-synuclein, growth rescue, BacTiter-Glo, 24 h; Potency, µM (doses to about 46.1 µM), for the others: at the highest dose growth rescue (activation), usual class: activators; actives 0.14% (n = 370,000); AID 652106; note: % of control where 0% means no effect; nearly all actives have a fitted effect of over 65% in size
#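 Rescue of yeast growth: cells expressing toxic alpha-synuclein, induced in galactose at OD600 0.02, incubated with compound 24 h at 30 C. ATP luminescence quantified growth; inhibitors of toxicity appear as activators.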
# Abeta rescue: compounds reversing amyloid beta toxicity in yeast; AID 1347071; actives 0.063% (n = 410,000); yeast expressing A-beta42, growth rescue, OD600, 48 h; response scale: 0% DMSO, 100% iron-clioquinol control; Potency, µM (titrated, usually from 46.1 µM), hits mostly activators; note: nearly all actives have a fitted effect of over 55% in size
#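 Yeast A-beta toxicity model in growth medium with pinned compounds, 48 h at 30 C; growth read as absorbance at 600 nm. Normalized to FeCl3/clioquinol equimolar mix (positive) and DMSO (negative).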
# Mito fusion yeast: mitochondrial division inhibition or fusion activation; S. cerevisiae fusion-defective mutant growth rescue, CellTiterGlo 48 h; Potency, µM (series often up to 46.1 µM), inactives show at the top dose growth rescue (activation), actives largely listed as activators; actives 0.23% (n = 320,000); AID 485298; note: % of control where 0% means no effect; nearly all actives have a fitted effect of over 45% in size
#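 Temperature-sensitive fusion-defective S. cerevisiae (e.g. fzo1-1, mgm1-5) were grown with compound in YPEG medium (3% ethanol, 3% glycerol) for 48 hours at 37C. Growth rescue was measured as viability by CellTiterGlo luminescence after 10 minutes at ambient.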
# TDP43 rescue: TDP-43 toxicity inhibition in yeast; TDP-43 expressing yeast growth rescue, BacTiter-Glo, 24 h; Potency, µM (titrated, usually from 46.1 µM), inactives show top-dose growth rescue (activation), most hits filed as activators; actives 1.8% (n = 410,000); AID 652104; note: % of control where 0% means no effect; nearly all actives have a fitted effect of over 50% in size
#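 Cell-based yeast growth screen: TDP-43 expression induced in galactose, inoculum OD600=0.02 after raffinose pregrowth to mid-log. Read-out BacTiter-Glo luminescence at 24 hr, 30 deg C; inhibition of toxicity seen as signal increase.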
# FUS suppressor: FUS proteinopathy suppression in yeast. S. cerevisiae FUS-expressing, growth rescue, OD600, 24 h. actives 0.24% (n = 390,000). Potency, µM (series often up to 76.6 µM), most hits filed as activators;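 note: plate controls were DMSO vehicle for no effect and reference control for full effect; nearly all actives have a fitted effect of over 55% in size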
#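 Quantitative HTS measuring growth restoration of FUS-toxic yeast. Galactose-induced cells (OD 0.005) were exposed 24hr at 30C to compounds at several concentrations, then absorbance at 600 nm was recorded.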
# Starred values were filed as active, the others as inactive; i = inactive; ? = inconclusive; / = no result shown; [ ] = another dose, or the depositor's remark. Rows were chosen to be rich in hits. Some 2.2% of all compounds tested hit in one or more screens of this group. Calls come from the whole dose curve; as a rule, active = well fitted curve in the direction sought with a large enough effect; inconclusive = small, poorly fitted or top-dose-only effect, or another doubt; inactive = no such curve, though single readings can be large; an effect the other way counts as inactive or inconclusive. Potency is the fitted concentration of half-maximal effect.
SMILES,aSyn rescue,Abeta rescue,Mito fusion yeast,TDP43 rescue,FUS suppressor
CC(C)(C)Nc1nc(Nc2ccc([N+](=O)[O-])cc2)nc(NC(C)(C)C)n1,-13%,i,3%,15%,i
O=C1CCC2(CCCCC2)N1CCCO,/,/,/,/,i
COc1ccc(C(=O)O/N=C2\C(=O)N(C)c3ccccc32)cc1,5.6µM*,/,/,4µM*,i
Clc1ccccc1-c1nc(-c2ccccc2)n[nH]1,-2%,i,2%,13µM*,i
O=C1[C@@H](CCc2ccccc2)[C@@H]2c3ccccc3C=NN2[C@@H]2c3ccccc3C=NN12,/,/,/,/,i
O=C(C1COc2ccccc2O1)N1CCOCC1 (stereo not drawn),-3%,i,1%,-19%,?
CC(=O)c1ccc(C(=O)N(Cc2cccnc2)c2nc3c(C)c(C)ccc3s2)cc1,/,i,/,22µM*,?
COc1ccc(CNC(=O)c2ccc(-c3nc(CS(=O)c4ccc(C)cc4)c(C)o3)cc2)cc1 (stereo not drawn),/,i,/,-27%,25µM*
O=C(CSc1nnc(-c2ccccn2)n1-c1ccc(Cl)cc1)Nc1cccc2ccccc12,/,/,/,/,i
O=C(c1cccs1)N1CC[C@H]2[C@H](CCCN2Cc2ccc(F)cc2)C1,/,/,/,/,i
CCc1ccc2oc(-c3cc(N)ccc3O)nc2c1,-5%,i,-38%,?,i
O=C(N/N=C\c1cc(Br)cs1)C1COc2ccccc2O1 (stereo not drawn),14%,?,9%,35µM*,i
COc1cc(NC(=S)Nc2ccccn2)cc(OC)c1,1%,i,6%,10µM*,i
O=C(NC(=S)Nc1ccc(S(=O)(=O)Nc2ncccn2)cc1)c1ccc(Br)cc1,4%,i,5%,-23%,i
O=S(=O)(NCCOc1ccccc1F)c1ccc(Cl)cc1F,5%,i,/,22µM*,i
Cc1cc(C)nc(Nc2nc3ccccc3s2)n1,0%,i,-2%,24%,i
CC(C)(C)OC(=O)C[C@@H]1C/C=C\C[C@@H](CC(=O)N(CCO)Cc2ccccc2)C(=O)N[C@H](Cc2c[nH]c3ccccc23)COC1=O,2%,i,/,19%,?
CNc1ccccc1C(C)(C)c1cc(-c2cccc(Br)c2)no1,-6%,?,1%,-4%[9.22 µM],i
Fc1ccc2cnc(-c3ccccc3)c(-c3ccc(C(F)(F)F)cc3)c2c1,-15%,i,-17%,48%,i
O=[N+]([O-])c1ccccc1SNc1ccccc1,18%,i,/,13µM*,i
COc1ccc([C@H]2CC(=O)C=C(c3cccc(Br)c3)C2)cc1OC,15%,i,/,35µM*,?
CC(=O)N1CCN(c2cc(-c3ccccc3)nc3cc(-c4cccc(Cl)c4)nn23)CC1,-11%,i,/,2.2µM*,i
COc1ccc(Cn2c(C(=O)O)c(CNCc3ccc(C)o3)c3ccc(OC)cc32)cc1,/,i,/,19%,i
O=C(COC(=O)/C=C/c1ccc(Cl)c(Cl)c1)NC1CC1,24%,i,/,10µM*,/
COc1cc2c(oc(=O)c3cc(C)cc(OC)c32)c2c(C3OC(C)C(O)C(C)(O)C3O)ccc(O)c12 (stereo not drawn),6.3µM*,i,/,?,/
Cc1csc(NC(=O)c2ccc(Cn3nc(C)c(Br)c3C)o2)n1,-54%,i,6%,?,i
